PubChem BioAssay (NCATS)
Results filed as inconclusive are left out. Active and inactive are the calls of the source. The call rests on the fitted dose curve; in most records, active means well fitted cell-killing curve with a large enough effect; inconclusive means small, poorly fitted or top-dose-only effect, or effect the other way; inactive means no such curve, though single readings can be large or run the other way.

What was measured:
[1] = Quantitative High-Throughput drug screen in 47 multiple myeloma cell lines against the NCATS MIPE library collection: Karpas25_ECACC cell viability assay (AID 1918968; further: nearly all actives have a fitted effect of over 35% in size)
In short: (§1)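 We plated 500 myeloma cells per well, pinned in MIPE 4.0 compounds, and incubated for 48 hours at 37C. ATP was then quantified with CellTiter-Glo, with DMSO and media-only wells defining 100% and 0%.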

[2] = Quantitative High-Throughput drug screen in 47 multiple myeloma cell lines against the NCATS MIPE library collection: KMS12BM_JCRB cell viability assay (AID 1918971); further: nearly all actives have a fitted effect of over 35% in size
In short: (§2)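 Relative luminescence from CellTiter-Glo served as the viability signal, referenced to DMSO-treated (100%) and cell-free medium (0%) controls. Treatment lasted 48 hours at 37C with 500 cells per well.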

[3] = Quantitative High-Throughput drug screen in 47 multiple myeloma cell lines against the NCATS MIPE library collection: MMM1_PLB cell viability assay (AID 1918976); further: nearly all actives have a fitted effect of over 35% in size
In short: (§3)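 Cells were exposed to library compounds for 48 hours, after which ATP was measured by CellTiter-Glo. Signal was taken as median relative luminescence units.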

[4] = Quantitative High-Throughput drug screen in 47 multiple myeloma cell lines against the NCATS MIPE library collection: KMS27_JCRB cell viability assay (AID 1918970); further: nearly all actives have a fitted effect of over 30% in size
In short: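 Viability inhibition screen, 48 h compound exposure, luminescent ATP read-out.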

[5] = Quantitative High-Throughput drug screen in 47 multiple myeloma cell lines against the NCATS MIPE library collection: KMS12PE_JCRB cell viability assay (AID 1918972); further: nearly all actives have a fitted effect of over 30% in size
In short: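 Viability readout: CellTiter-Glo luminescence following 5 min room-temperature incubation with reagent. Prior exposure: 48 h, 37C, humidified 5% CO2, 500 cells per well.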

[6] = Quantitative High-Throughput drug screen in 47 multiple myeloma cell lines against the NCATS MIPE library collection: KMS20_JCRB cell viability assay (AID 1918973); further: nearly all actives have a fitted effect of over 45% in size
In short: as §1

[7] = Quantitative High-Throughput drug screen in 47 multiple myeloma cell lines against the NCATS MIPE library collection: MOLP8_DSMZ cell viability assay (AID 1918977); further: nearly all actives have a fitted effect of over 45% in size
In short: as §3

[8] = Quantitative High-Throughput drug screen in 47 multiple myeloma cell lines against the NCATS MIPE library collection: KMS21BM_JCRB cell viability assay (AID 1918974); settings: ATP luminescence, 48 h; viability: at 45.8 µM (top of the series) unless noted
In short: as §1

[9] = Quantitative High-Throughput drug screen in 47 multiple myeloma cell lines against the NCATS MIPE library collection: KMS26_JCRB cell viability assay (AID 1918975); further: nearly all actives have a fitted effect of over 45% in size
In short: as §2

Measured: Potency
Potency means the concentration at half of the fitted maximal effect.

O=c1cc(-c2ccc(O)cc2)oc2cc(O)cc(O)c12
active: [1] 10.5 µM | [2] 13.2 µM | [3] 18.7 µM

C[C@H](NC(=O)c1sccc1OCc1ccc(Cl)cc1)c1ccccc1
active: [1] 16.6 µM | [2] 18.7 µM | [3] 16.6 µM
inactive: [4] | [5]

O=C(O)c1ccc(-c2cc3cccnc3c(-c3ccc4nonc4c3)n2)cc1
active: [1] 23.5 µM | [2] 20.9 µM | [5] 20.9 µM | [6] 11.8 µM | [3] 26.4 µM | [7] 26.4 µM

Oc1ccc(C2=Cc3ccc(O)cc3OC2)cc1
active: [1] 1.48 µM | [4] 2.09 µM | [2] 2.96 µM | [6] 3.32 µM | [8] 2.35 µM | [3] 5.26 µM | [7] 2.35 µM

Cc1ccccc1C(C(=O)NC1CCCCC1)N(C(=O)Cn1ccnc1C)c1cccc(F)c1 (stereo not drawn)
inactive: [4]
active: [1] 18.7 µM | [2] 8.33 µM | [5] 2.35 µM | [3] 10.5 µM

Cc1c(NC(=O)c2ccc(C(C)(C)C)cc2)cccc1-c1cn(C)c(=O)c(Nc2ccc(C(=O)N3CCOCC3)cc2)n1
active: [1] 16.6 µM | [2] 23.5 µM | [5] 5.26 µM | [9] 16.6 µM | [3] 26.4 µM
inactive: [7]

CCCCCCCCCCCC1=C(O)C(=O)C=C(O)C1=O
active: [1] 2.96 µM | [4] 0.187 µM | [2] 23.5 µM | [5] 1.18 µM

CCN(CC)CCOc1ccc(C(=C(Cl)c2ccccc2)c2ccccc2)cc1
active: [8] 18.7 µM
inactive: [1] | [2] | [3] | [7]

COc1ccc(-c2nc(N3CCOCC3)c3sc(CN(C)c4ncc(C(=O)NO)cn4)cc3n2)cn1
active: [4] 0.001 µM | [5] 0.001 µM | [9] 0.0264 µM
inactive: [1] | [2] | [6] | [7]

COc1cccc2c1CCCC2CCCN1CCN(C2CCCCC2)CC1 (stereo not drawn)
active: [1] 18.7 µM | [4] 16.6 µM | [2] 23.5 µM | [5] 16.6 µM | [3] 14.8 µM

CC1(C)CCC2=C(O1)c1ccccc1C(=O)C2=O
active: [1] 5.9 µM | [4] 3.32 µM | [2] 20.9 µM | [5] 5.9 µM | [6] 18.7 µM | [9] 18.7 µM | [3] 2.64 µM | [7] 20.9 µM

NS(=O)(=O)c1ccc(NC2=CC(=O)c3ccccc3C2=O)cc1
active: [1] 0.833 µM | [4] 1.32 µM | [5] 0.526 µM | [9] 3.72 µM
inactive: [2] | [7]

CCCCCNC(=O)N1CCC(CN(Cc2ccc(Cl)cc2)Cc2ccc([N+](=O)[O-])s2)C1 (stereo not drawn)
active: [1] 20.9 µM | [4] 20.9 µM | [2] 23.5 µM | [5] 18.7 µM | [3] 20.9 µM | [7] 18.7 µM

C=C1C(=O)OC(CCCCCCCC)C1C(=O)O (stereo not drawn)
inactive: [4] | [7]
active: [1] 26.4 µM

N#Cc1ccc(NC(=O)Nc2ccccc2Br)c2n[nH]nc12
inactive: [2] | [6]
active: [1] 16.6 µM | [4] 13.2 µM | [5] 9.35 µM

COC(=O)N[C@H](C(=O)N1CCC[C@@H]1c1ncc(-c2ccc(-c3ccc(-c4cnc([C@@H]5CCCN5C(=O)[C@@H](NC(=O)OC)C(C)C)[nH]4)cc3)cc2)[nH]1)C(C)C
active: [1] 23.5 µM | [4] 23.5 µM | [2] 20.9 µM | [5] 16.6 µM

NC(=O)c1cccc(-c2cc(Nc3ccc(OC(F)(F)F)cc3)ncn2)c1
active: [1] 8.33 µM | [4] 18.7 µM | [2] 23.5 µM | [5] 16.6 µM | [3] 20.9 µM

COc1cc2c(cc1OC)CN(CCc1ccc(NC(=O)c3cc(OC)c(OC)cc3NC(=O)c3cnc4ccccc4c3)cc1)CC2
active: [1] 8.33 µM | [2] 10.5 µM | [3] 2.35 µM
inactive: [4] | [5] | [7]

Cc1cc(OCCCc2c(C(=O)O)n(Cc3cccnc3)c3c(-c4c(COc5ccc(N6CCN([S+](C)(=O)[O-])CC6)cc5)nn(C)c4C)cccc23)cc(C)c1Cl
inactive: [4]
active: [1] 20.9 µM | [2] 26.4 µM | [5] 6.62 µM | [9] 20.9 µM | [3] 14.8 µM | [7] 20.9 µM
